SW480 rereplic: inducers of DNA re-replication in SW480 colon cancer cells; hit rate 1.8% among 340,000; Potency, µM (series often up to 46.1 µM), for inactives: top-dose re-replication activation, most hits filed as activators; SW480 DNA re-replication, Hoechst DNA content imaging, 48 h; AID 624297; note: % of control where 0% means no effect; nearly all actives have a fitted effect of over 55% in size
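DNA re-replication was detected as more nuclei of elevated Hoechst intensity after 48 hr exposure to compound (23 nL pinned per well of 250 cells).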
MCF10A rerep: inducers of DNA re-replication in MCF 10A breast cells; hit rate 2.9% among 350,000; AID 624296; MCF 10A DNA re-replication, Hoechst nuclear intensity, 48 h; Potency, µM (titrated, usually from 46.1 µM), for the others: at the highest dose activity, positive = re-replication, most hits filed as activators; note: % of control where 0% means no effect; nearly all actives have a fitted effect of over 50% in size
PINK1 expr mod: PINK1 expression modulation; AID 624263; Potency, µM (series often up to 76.6 µM), inactives show top-dose activation (PINK1 increase), actives largely listed as activators; hit rate 0.2% among 410,000; PINK1 immunofluorescence, high-content cytometry, 24 h; active = well fitted activation curve with a large enough effect; inconclusive = small, poorly fitted or top-dose-only effect; cell line not stated here; note: % of control where 0% means no effect; nearly all actives have a fitted effect of over 65% in size
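Cells are seeded, rested 12 hours, then given compound at five concentrations or DMSO for 24 hours. After fixation, blocking and antibody staining, PINK1 amount and mitochondrial localization are scored; CCCP serves as control.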
KB-3-1 cytotox: kills parental KB-3-1 adenocarcinoma cells; KB-3-1 viability, CellTiter-Glo ATP luminescence, 72 h; Potency, µM (doses to about 46.1 µM), hits mostly cytotoxic; hit rate 1.4% among 400,000; note: % is set by controls: 0 for no effect and ±100 for the full control effect; nearly all actives have a fitted effect of over 60% in size
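Cytotoxicity in the drug-sensitive parental line KB-3-1 was scored as loss of CellTiter-Glo luminescence following 72 h incubation with compound. Values come from curve fitting of normalized concentration-response data.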
KB-V1 cytotox: kills drug-selected multidrug resistant KB-V1 cells; KB-V1 MDR cells viability, CellTiter-Glo, 72 h; Potency, µM (series often up to 46.1 µM), hits mostly cytotoxic; hit rate 3.4% among 400,000; note: % is set by controls: 0 for no effect and ±100 for the full control effect; nearly all actives have a fitted effect of over 60% in size
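Compound-treated KB-V1 multidrug-resistant cells, 72 h, 37 degrees C; viability by CellTiter-Glo. Fitted qHTS curves give the values.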
The depositor's hits bear a star; [ ] = remark or other dose. Compounds with a hit are over-represented: about 6.7% of the library has one in this group of screens. Unless noted, calls come from the whole dose curve; as a rule, active = well fitted curve in the direction sought with a large enough effect; inconclusive = small, poorly fitted or top-dose-only effect, or another doubt; inactive = no such curve, though single readings can be large; an effect the other way counts as inactive or inconclusive. Potency is the fitted concentration of half-maximal effect.

Screening Cc1noc(C)c1CSCC(=O)Nc1cccc(C(F)(F)F)c1 returned SW480 rereplic -6%, MCF10A rerep 18µM* and PINK1 expr mod 2%.
`CC(C)(C)OC(=O)NCC(=O)NCC(=O)OCc1ccccc1` gave SW480 rereplic -1%, MCF10A rerep 0%, PINK1 expr mod 2%, KB-3-1 cytotox inactive and KB-V1 cytotox inactive.
Screening COc1ccc(C2c3[nH]c4ccc(OC)cc4c3CCN2C(=O)Nc2ccccc2)cc1 (stereo not drawn) returned PINK1 expr mod -1%, KB-3-1 cytotox 10µM* and KB-V1 cytotox inconclusive.
`CCCOc1cc(C)c(S(=O)(=O)NCCOC)cc1C` gave SW480 rereplic 1%, MCF10A rerep -2%, PINK1 expr mod 3%[38.3 µM], KB-3-1 cytotox inactive and KB-V1 cytotox 18µM*.
`Oc1cc(-c2cccnc2)cc2cccnc12` gave SW480 rereplic inconclusive, MCF10A rerep 10µM*, PINK1 expr mod 5%, KB-3-1 cytotox inconclusive and KB-V1 cytotox inconclusive.
Screening COc1ccccc1NC(=O)CCCCCN1C(=O)c2cccc3cccc(c23)C1=O returned SW480 rereplic 0%, MCF10A rerep 7%, PINK1 expr mod 11%, KB-3-1 cytotox inactive and KB-V1 cytotox inconclusive.
For N#C/C(=C\c1cn(Cc2cccc(F)c2)c2ccccc12)C(=O)NCc1ccco1 the results were MCF10A rerep 13µM*, PINK1 expr mod 8%, KB-3-1 cytotox inactive and KB-V1 cytotox inactive.
Screening CCN(C(=O)Cn1ncc2c(=O)oc3ccccc3c21)c1ccccc1F returned PINK1 expr mod 1%, KB-3-1 cytotox inactive and KB-V1 cytotox inactive.
For CCNc1ccc(Br)cc(C(=O)/C=C/c2ccc(Cl)cc2Cl)c1=O the results were SW480 rereplic inconclusive, MCF10A rerep 21µM*, PINK1 expr mod -4%, KB-3-1 cytotox inconclusive and KB-V1 cytotox 18µM*.
Screening O=C(O)c1ccccc1NS(=O)(=O)c1ccc(N/N=C/c2ccc(O)c(O)c2)c([N+](=O)[O-])c1 returned SW480 rereplic -3%, MCF10A rerep -3%, PINK1 expr mod 4%, KB-3-1 cytotox inactive and KB-V1 cytotox inactive.
O=C(N/N=C/c1cn(-c2ccccc2)nc1-c1cccs1)c1ccccc1F was read as SW480 rereplic inconclusive, MCF10A rerep inconclusive, PINK1 expr mod 1%, KB-3-1 cytotox inconclusive and KB-V1 cytotox 21µM*.
Screening CC(=O)c1ccccc1NC(=O)CSCc1nc2sc(C)c(C)c2c(=O)[nH]1 returned SW480 rereplic -5%, MCF10A rerep 3%, PINK1 expr mod 0%, KB-3-1 cytotox inactive and KB-V1 cytotox inconclusive.
COc1ccc(OC)c(CCNC(=O)CS(=O)(=O)Cc2nc(-c3ccccc3C)oc2C)c1 was read as SW480 rereplic -3%, MCF10A rerep 6%, PINK1 expr mod 1%, KB-3-1 cytotox inconclusive and KB-V1 cytotox 6.5µM*.
For CCOC(=O)c1cnc(-n2nc(C)cc2C)nc1NC1CCCCC1 the results were SW480 rereplic inconclusive, MCF10A rerep 21µM*, PINK1 expr mod -1%, KB-3-1 cytotox inconclusive and KB-V1 cytotox 8.2µM*.
For O=c1[nH]c2ccccc2n2c(C(F)(F)F)nnc12 the results were SW480 rereplic -4%, MCF10A rerep 0%, PINK1 expr mod 7%, KB-3-1 cytotox inactive and KB-V1 cytotox inactive.
`O=C(Nc1ccc(-c2csc(Nc3cccc(C(F)(F)F)c3)n2)cc1)c1ccccc1` gave SW480 rereplic inconclusive, MCF10A rerep 18µM*, PINK1 expr mod 1%, KB-3-1 cytotox inconclusive and KB-V1 cytotox inactive.
For O=C1c2cccc3cccc(c23)C(=O)N1c1ccccc1Cl the results were SW480 rereplic -3%, MCF10A rerep 18%, PINK1 expr mod 18%, KB-3-1 cytotox inactive and KB-V1 cytotox inactive.
Screening Nc1nc(N)c2c(OCc3ccc(C(F)(F)F)cc3)cccc2n1 returned PINK1 expr mod 3%, KB-3-1 cytotox inconclusive and KB-V1 cytotox inactive.
O=C(NC1CCCCC1)[C@@H]1CC=C[C@@H]2CCN(Cc3ccc(Cl)c(Cl)c3)C(=O)[C@@H]21 was read as KB-3-1 cytotox inactive and KB-V1 cytotox inactive.
For Cc1cc(NCCCn2ccnc2)n2nc(C)c(-c3ccc(Cl)cc3)c2n1 the results were SW480 rereplic 3%, MCF10A rerep 21%, PINK1 expr mod -5%[38.3 µM], KB-3-1 cytotox inconclusive and KB-V1 cytotox 23µM*.
Screening COc1ccc(S(=O)(=O)Nc2cc(OC)c(NC(=O)c3ccco3)cc2OC)cc1 returned SW480 rereplic 8%, MCF10A rerep 1%, PINK1 expr mod 5%[38.3 µM], KB-3-1 cytotox inactive and KB-V1 cytotox inactive.
For CN(C)c1ccc(C(=O)C(O)c2ccccc2)cc1 (stereo not drawn) the results were SW480 rereplic -1%, MCF10A rerep 1%, PINK1 expr mod 2%, KB-3-1 cytotox inactive and KB-V1 cytotox inactive.
`O=C(Nc1ncc(Cc2cccc(Cl)c2)s1)c1cccs1` gave SW480 rereplic 14%, MCF10A rerep inconclusive, PINK1 expr mod 2%, KB-3-1 cytotox inconclusive and KB-V1 cytotox 13µM*.
`CC1(C)CCCN(C(=O)N2c3ccccc3Sc3ccccc32)C1` gave SW480 rereplic 15%, MCF10A rerep 13µM*, PINK1 expr mod 0%, KB-3-1 cytotox inactive and KB-V1 cytotox inactive.
For Oc1ccc(Cl)cc1C1=Nc2ccccc2N=C(c2ccccc2)C1 the results were PINK1 expr mod 2%, KB-3-1 cytotox inactive and KB-V1 cytotox inactive.
Screening Cc1ccccc1OCC(=O)Nc1ccc2nc(SCc3ccccc3)sc2c1 returned PINK1 expr mod -2%, KB-3-1 cytotox inactive and KB-V1 cytotox inconclusive.
For OCCCCc1nccc2c1[nH]c1ccccc12 the results were SW480 rereplic -8%, MCF10A rerep 9%, PINK1 expr mod 2%, KB-3-1 cytotox inactive and KB-V1 cytotox inactive.
For COC(=O)c1ccc(/C=C/c2c(-c3ccsc3)oc3ccc(N4CCOCC4)cc23)cc1 the results were SW480 rereplic -4%, MCF10A rerep 5.8µM*, PINK1 expr mod 10%, KB-3-1 cytotox inconclusive and KB-V1 cytotox inactive.
Cc1cccc(Nc2nnc(SCC(O)=C(C#N)c3nc4ccccc4[nH]3)s2)c1 was read as SW480 rereplic 25%, MCF10A rerep 15µM*, PINK1 expr mod 3%, KB-3-1 cytotox inactive and KB-V1 cytotox inactive.
`CCOC(=O)CSc1nc2c(sc3ccccc32)c(=O)n1CCCN1CCOCC1` gave SW480 rereplic -9%, MCF10A rerep 5%, PINK1 expr mod 0%, KB-3-1 cytotox inactive and KB-V1 cytotox 15µM*.

High-throughput results as filed in PubChem BioAssay.
